This is an account of results in PubChem BioAssay (Tox21).

SMILES strings stand for the structures. Several values for one entry are separate records, joined by “and”; a condition that tells them apart may be missing. Equal entries are not always repeated. Some compounds were tested as several samples or in several runs, with calls that do not always agree. Activity calls are given as the source filed them. Unless noted, the call rests on the fitted dose curve; in most records, active means well fitted curve in the direction sought with a large enough effect in the repeat runs; inconclusive means weak or mixed curves; inactive means no such curve, though single readings can be large; an effect the other way counts as inactive or inconclusive.

A short description of assay [1]: qHTS assay for identifying genotoxic compounds that show differential cytotoxicity against isogenic chicken DT40 cell lines with known DNA damage response pathways - wild type cell line (AID 743012). Further: nearly all actives have a fitted effect of over 60% in size. Further: potency means the concentration at half of the fitted maximal effect. A digest of the protocol: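 Viability of DNA repair-proficient chicken DT40 cells was assessed by CellTiter-Glo luminescence following 40 h compound exposure at 37 C/5% CO2.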
A general note: Quantitative high-throughput screening tests each substance at several concentrations.

The nature of assay [2]: qHTS assay for identifying genotoxic compounds that show differential cytotoxicity against isogenic chicken DT40 cell lines with known DNA damage response pathways - Rev3 mutant cell line (AID 743014). Further: nearly all actives have a fitted effect of over 55% in size. Further: potency means the concentration at half of the fitted maximal effect.
A short description of assay [3]: qHTS assay for identifying genotoxic compounds that show differential cytotoxicity against isogenic chicken DT40 cell lines with known DNA damage response pathways - Rad54/Ku70 mutant cell line (AID 743015). Further: nearly all actives have a fitted effect of over 60% in size. Further: potency means the concentration at half of the fitted maximal effect.
Assay [4] can be described thus: qHTS assay to identify small molecule antagonists of the androgen receptor (AR) signaling pathway - cell viability counter screen (AID 743033; further: nearly all actives have a fitted effect of over 45% in size; further: potency means the concentration at half of the fitted maximal effect).
Assay [5] in a line: qHTS assay to identify small molecule antagonists of the androgen receptor (AR) signaling pathway using the MDA cell line - cell viability counter screen (AID 743041; further: nearly all actives have a fitted effect of over 45% in size; further: potency means the concentration at half of the fitted maximal effect). A digest of the protocol: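 Using the breast carcinoma line MDA-kb2 AR-luc, test chemicals were co-incubated with R1881 for 16 h; CellTiter-Fluor reagent, added at 15.5 h, provided a fluorescence measure of live cells.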

Assay [6] is described as follows: qHTS assay to identify small molecule antagonists of the thyroid receptor (TR) signaling pathway - cell viability counter screen (AID 743064). Further: nearly all actives have a fitted effect of over 50% in size. Further: potency means the concentration at half of the fitted maximal effect. The procedure, abridged: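 CellTiter-Fluor readout, 30 min at 37 °C/5% CO2, following 23.5 h incubation of GH3.TRE-Luc cells with test compound and 1 nM T3 (final).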
A short description of assay [7]: qHTS assay to identify small molecule antagonists of the thyroid receptor (TR) signaling pathway (AID 743065). Further: nearly all actives have a fitted effect of over 55% in size. Further: potency means the concentration at half of the fitted maximal effect. A digest of the protocol: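 Antagonism measured as loss of luciferase signal in GH3 cells stably carrying a TRE-luciferase reporter, co-treated with compound and T3 (1 nM final) for 23.5 h at 37 C. Viability was read in the same well by CellTiter-Fluor.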

Assay [8] in a line: qHTS assay to identify small molecule antagonists of the estrogen receptor alpha (ER-alpha) signaling pathway - cell viability counter screen (AID 743074; calls by dose curve; further: nearly all actives have a fitted effect of over 45% in size; further: potency means the concentration at half of the fitted maximal effect).
In assay [9] the target is Estrogen receptor (Homo sapiens) (UniProt P03372). As to the kind of experiment: qHTS assay to identify small molecule agonists of the estrogen receptor alpha (ER-alpha) signaling pathway (AID 743075; calls by dose curve; further: potency means the concentration at half of the fitted maximal effect; on activation: on the % scale 0 is the no-effect control and ±100 the full control effect). As to conditions: HEK293 ER-alpha-UAS-bla, beta-lactamase FRET ratio, 18 h; activation: at 70.1 µM (top of the series).
Estrogen receptor (Homo sapiens), sequence (P03372 whole entry, looked up): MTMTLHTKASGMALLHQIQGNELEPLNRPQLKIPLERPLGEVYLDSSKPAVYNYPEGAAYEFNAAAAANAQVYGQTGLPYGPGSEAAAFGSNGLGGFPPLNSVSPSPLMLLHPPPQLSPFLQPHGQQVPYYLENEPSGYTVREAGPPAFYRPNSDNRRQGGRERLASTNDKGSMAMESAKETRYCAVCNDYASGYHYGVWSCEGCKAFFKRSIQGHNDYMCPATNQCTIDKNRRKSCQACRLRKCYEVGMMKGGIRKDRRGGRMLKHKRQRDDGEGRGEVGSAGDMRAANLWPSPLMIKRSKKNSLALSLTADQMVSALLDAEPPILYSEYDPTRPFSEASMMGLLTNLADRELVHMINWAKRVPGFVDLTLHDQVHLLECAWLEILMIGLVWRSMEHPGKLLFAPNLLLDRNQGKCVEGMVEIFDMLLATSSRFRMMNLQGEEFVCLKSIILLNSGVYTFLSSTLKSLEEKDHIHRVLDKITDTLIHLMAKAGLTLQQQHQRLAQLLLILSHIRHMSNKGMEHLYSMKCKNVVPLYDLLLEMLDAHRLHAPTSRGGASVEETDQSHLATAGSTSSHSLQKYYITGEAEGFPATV
Assay [10] concerns the target Aromatase (Homo sapiens) (UniProt P11511). As to the kind of experiment: qHTS assay to identify aromatase inhibitors (AID 743083). Further: nearly all actives have a fitted effect of over 55% in size. Further: potency means the concentration at half of the fitted maximal effect.
Assay [11] has as its target Androgen receptor (Homo sapiens) (UniProt P10275). As to the kind of experiment: qHTS assay to identify small molecule agonists of the androgen receptor (AR) signaling pathway (AID 743036; active means well fitted activation curve with a large enough effect in the signal ratio in the repeat runs, with a control signal flat, not every such curve was filed as active; inconclusive means weak or mixed curves, or effect the other way; inactive means no such curve, though single readings can be large or run the other way; the % refers to the signal ratio; further: on the % scale 0 is the no-effect control and ±100 the full control effect). A digest of the protocol:
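Following a 4 h settling period, AR-UAS-bla HEK293 cells were dosed with compounds for 16 h at 37C. A 2 h room-temperature incubation with LiveBLAzer B/G FRET substrate preceded the fluorescence measurement.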

The target is the same in assay [12]. The assay is described as follows: qHTS assay to identify small molecule agonists of the androgen receptor (AR) signaling pathway using the MDA cell line (AID 743040; further: on the % scale 0 is the no-effect control and ±100 the full control effect; nearly all actives have a fitted effect of over 20% in size). A digest of the protocol:
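Stable MMTV-luciferase reporter in MDA-kb2 cells; note the promoter carries GR as well as AR response elements. 16 h compound treatment, 37C, 0% CO2; ONE-Glo luminescence endpoint.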

Assay [13] has the same target. The assay is described as follows: qHTS assay to identify small molecule antagonists of the androgen receptor (AR) signaling pathway using the MDA cell line (AID 743042; further: nearly all actives have a fitted effect of over 55% in size; further: potency means the concentration at half of the fitted maximal effect). The procedure, abridged:
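Antagonist mode: compounds plus R1881 agonist added to MDA-kb2 AR-luc cells, incubated 16 h at 37C. Luciferase reporter luminescence quantified, with multiplexed CellTiter-Fluor readout for cell viability.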

Assay [14] concerns thyroid hormone receptor (rat, GH3 cells). The assay is described as follows: qHTS assay to identify small molecule agonists of the thyroid receptor (TR) signaling pathway (AID 743066; calls by dose curve; further: on the % scale 0 is the no-effect control and ±100 the full control effect).
Assay [15] in a line: qHTS assay to identify small molecule antagonists of the estrogen receptor alpha (ER-alpha) signaling pathway using the BG1 cell line (AID 743080; calls by dose curve;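 further: BG1 cells stimulated with 17beta-estradiol alongside compound; nearly all actives have a fitted effect of over 25% in size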; further: potency means the concentration at half of the fitted maximal effect). The procedure, abridged:
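Endogenous full-length ER-alpha in BG1-Luc-4E2 cells drives a stably integrated 4×ERE luciferase gene; compounds were tested against 17beta-estradiol over 21.5 h, with luminescence and multiplexed viability fluorescence recorded.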

Assay [16] in a line: qHTS assay to identify small molecule antagonists of the estrogen receptor alpha (ER-alpha) signaling pathway using the BG1 cell line - cell viability counter screen (AID 743081).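 Further: compound given together with 17beta-estradiol as the ER stimulus; nearly all actives have a fitted effect of over 45% in size.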 Further: potency means the concentration at half of the fitted maximal effect.
A short description of assay [17]: qHTS assay to identify aromatase inhibitors - cell viability counter screen (AID 743084). Further: potency means the concentration at half of the fitted maximal effect.
Assay [18] concerns the target Estrogen receptor (Homo sapiens) (UniProt P03372). As to the kind of experiment: qHTS assay to identify small molecule antagonists of the estrogen receptor alpha (ER-alpha) signaling pathway (AID 743069; active means well fitted curve in the direction sought with a large enough effect in the signal ratio in the repeat runs, not every such curve was filed as active; inconclusive means weak or mixed curves, or effect the other way; inactive means no such curve, though single readings can be large or run the other way; the % refers to the signal ratio; further: potency means the concentration at half of the fitted maximal effect). A digest of the protocol: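 Fluorescence intensity from a beta-lactamase FRET substrate served as the read-out. Cells: HEK293 with stably integrated ER-alpha-UAS-bla reporter. Agonist 17beta-estradiol was co-added with compounds; incubation 18 hr at 37C, substrate 2 hr at room temperature.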

Assay [19] shares this target. As to the kind of experiment: qHTS assay to identify small molecule agonists of the estrogen receptor alpha (ER-alpha) signaling pathway using the BG1 cell line (AID 743079). Further: nearly all actives have a fitted effect of over 20% in size. Further: potency means the concentration at half of the fitted maximal effect. On activation: on the % scale 0 is the no-effect control and ±100 the full control effect. As to conditions: BG1Luc4E2 cells, ERE-luciferase agonist, 22 h.

Androgen receptor (Homo sapiens), sequence (P10275 whole entry, looked up): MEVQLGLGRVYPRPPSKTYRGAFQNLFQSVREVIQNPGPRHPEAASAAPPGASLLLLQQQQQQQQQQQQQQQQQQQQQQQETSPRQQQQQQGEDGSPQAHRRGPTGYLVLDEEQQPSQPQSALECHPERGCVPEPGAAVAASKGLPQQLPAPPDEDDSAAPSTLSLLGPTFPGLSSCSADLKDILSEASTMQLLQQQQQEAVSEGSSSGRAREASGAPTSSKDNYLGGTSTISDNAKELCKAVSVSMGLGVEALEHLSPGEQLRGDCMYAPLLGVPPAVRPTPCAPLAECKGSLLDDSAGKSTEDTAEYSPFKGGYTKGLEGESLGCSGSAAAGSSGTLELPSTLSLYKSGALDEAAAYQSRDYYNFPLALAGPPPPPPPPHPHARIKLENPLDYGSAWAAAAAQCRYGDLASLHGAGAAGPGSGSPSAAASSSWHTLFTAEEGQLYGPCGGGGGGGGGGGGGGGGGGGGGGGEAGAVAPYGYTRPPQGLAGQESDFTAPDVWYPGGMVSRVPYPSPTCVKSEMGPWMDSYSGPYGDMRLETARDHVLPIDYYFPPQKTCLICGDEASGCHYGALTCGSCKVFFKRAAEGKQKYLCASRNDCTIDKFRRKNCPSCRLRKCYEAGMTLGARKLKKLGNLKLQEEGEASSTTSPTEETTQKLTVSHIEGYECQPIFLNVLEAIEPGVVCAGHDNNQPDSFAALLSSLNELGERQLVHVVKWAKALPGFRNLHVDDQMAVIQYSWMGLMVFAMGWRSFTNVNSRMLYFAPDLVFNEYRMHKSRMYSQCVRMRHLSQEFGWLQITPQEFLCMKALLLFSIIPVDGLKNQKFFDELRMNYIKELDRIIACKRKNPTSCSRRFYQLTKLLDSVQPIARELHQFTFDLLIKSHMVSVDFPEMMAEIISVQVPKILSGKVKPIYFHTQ
Aromatase (Homo sapiens), sequence (P11511 whole entry, looked up): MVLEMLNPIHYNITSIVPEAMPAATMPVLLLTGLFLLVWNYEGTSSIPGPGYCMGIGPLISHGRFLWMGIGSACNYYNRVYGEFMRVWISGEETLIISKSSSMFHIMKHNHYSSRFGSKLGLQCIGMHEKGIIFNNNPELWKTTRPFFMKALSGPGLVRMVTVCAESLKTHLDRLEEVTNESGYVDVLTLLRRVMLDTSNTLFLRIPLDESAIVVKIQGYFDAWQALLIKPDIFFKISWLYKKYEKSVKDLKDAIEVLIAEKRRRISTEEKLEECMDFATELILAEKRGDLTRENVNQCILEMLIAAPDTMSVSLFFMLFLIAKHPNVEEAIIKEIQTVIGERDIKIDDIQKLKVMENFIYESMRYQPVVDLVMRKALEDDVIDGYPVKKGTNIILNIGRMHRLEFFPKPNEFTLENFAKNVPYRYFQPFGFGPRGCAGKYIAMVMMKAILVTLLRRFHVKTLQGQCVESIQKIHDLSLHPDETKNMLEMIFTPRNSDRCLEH

`O=C(Nc1cccc(C(F)(F)F)c1)c1cc(Br)cc(Br)c1O`: the Potency in assay [1] was 5.31 µM (active) and 6.11 µM (active); in [2], 5.96 µM (active) and 7.7 µM (active); in assay [3], 6.68 µM (active) and 4.86 µM (active); in assay [4], 4.25 µM (active) and 4.36 µM (active); in assay [5] it was 11.9 µM (active) and 10.9 µM (active); in [6], 5.96 µM (active) and 2.43 µM (active). For the same compound, the Potency in assay [7] is 2.98 µM (active) and 1.09 µM (active); in [8] it was 1.34 µM (active) and 977 nM (active); in [10], 11.9 µM (active) and 4.86 µM (active). The Potency result in assay [9] is “inactive”.
Take `O=C(Nc1cccc([N+](=O)[O-])c1)c1cc2ccccc2cc1O`: the Potency in assay [1] is 2.17 µM (active); in assay [2] it was 2.17 µM (active); in assay [3], 2.17 µM (active); in assay [4], 1.38 µM (active); in [5] it was 10.9 µM (active); in assay [13] it was 6.86 µM (active). Besides, the Potency in assay [6] was 1.72 µM (active); in assay [7] it was 0.864 µM (active); in assay [8], 49 µM (active); in [15], 8.63 µM (active); in assay [10], 2.73 µM (active). Further, the Potency entry in [11], in [12], in assay [14] and in assay [9] was “inactive” throughout.
In the case of `Oc1c(Cl)cc(Cl)c2cccnc12`, the Potency in assay [1] was 3.76 µM (active); in [2], 3.76 µM (active); in assay [3], 4.22 µM (active); in assay [5], 11.1 µM (active); in assay [6], 9.44 µM (active); in [7], 6.68 µM (active). Besides, the Potency was 21.1 µM (active) in assay [15] and 11.9 µM (active) in [10]. For the same compound, the Potency entry in assay [4], in [16] and in assay [17] was “inactive” each time.
With `CC(C)OC(=O)c1cc2c(OCC(O)CNC(C)(C)C)cccc2[nH]1` (stereo not drawn), the values for the Potency in assay [3], in [6] and in assay [7] were 26.6 µM (active), 13.3 µM (active) and 21.1 µM (active), respectively. Further, the Potency result in assay [4], in assay [12], in assay [5], in [13], in [14] and in assay [8] was “inactive” throughout. For the same compound, the Potency result in [16], in assay [10] and in [17] was “inactive” each time.
For the compound `Oc1cccc(-c2c3nc(c(-c4cccc(O)c4)c4ccc([nH]4)c(-c4cccc(O)c4)c4nc(c(-c5cccc(O)c5)c5ccc2[nH]5)CC4)C=C3)c1`, the Potency in assay [2] is 29.8 µM (active); in [3] it was 26.6 µM (active); in assay [4] it was “inactive and 23.9 µM (active)”; in [5], 23.7 µM (active); in [6] it was 11.9 µM (active) and 10.6 µM (active); in assay [7], 8.41 µM (active) and 7.5 µM (active). In addition, the Potency was 9.44 µM (active) and 11.9 µM (active) in assay [16]; “inactive and 26.6 µM (active)” in assay [10]; 29.8 µM (active) and 21.1 µM (active) in assay [17]. Also, the Potency result in assay [12], in assay [13], in assay [9] and in [15] was “inactive” throughout.
Turning to `[Cl][Au]([Cl])[Cl]`, the Potency in assay [1] was 13.7 µM (active); in assay [2], 12.2 µM (active); in assay [3], 13.7 µM (active); in [4], 21.9 µM (active); in [6], 3.86 µM (active); in assay [10] it was 24.3 µM (active). Moreover, in assay [17], the Potency is 27.3 µM (active).
Turning to `Oc1ccc(N=Nc2ccccc2)cc1`, the Potency in [2] is 61.9 µM (active); in assay [7] it was 61.9 µM (active); in [18] it was 39.4 µM [inconclusive] (active); in assay [9], 49.6 µM [inconclusive] (active); in assay [19] it was 6.19 µM (active); in [17], 31 µM (active). For the same compound, the Potency entry in [13], in assay [14] and in [10] was “inactive” each time.
On to `COc1ccc(-c2ccc3cc(C(=O)O)ccc3c2)cc1C12CC3CC(CC(C3)C1)C2`, for which the Potency entry in assay [1], in assay [2], in [3], in [4], in assay [5] and in assay [14] was “inactive” each time. In addition, the Potency entry in assay [8], in assay [9], in [16] and in assay [17] was “inactive” in each case. The Potency in [6] was 1.68 µM (active); in [7], 1.33 µM (active); in assay [18], 7.56 µM [inconclusive] (active); in assay [15] it was 0.376 µM (active). Besides, the activation in assay [19] (at 70.3 µM (top of the series)) is -4.61% (inactive).
As to `C=C(C)C(=O)OCC(O)COc1ccc(C(C)(C)c2ccc(OCC(O)COC(=O)C(=C)C)cc2)cc1` (stereo not drawn), the Potency in assay [1] was 5.45 µM (active); in assay [2], 6.86 µM (active); in [3], 6.86 µM (active); in assay [4], 24.5 µM (active); in [5] it was 21.7 µM (active); in assay [7], 61.1 µM (active). Besides, the Potency in [8] was 43.6 µM (active); in assay [10], 30.6 µM (active); in assay [17], 61.1 µM (active). Also, the Potency result in assay [14] and in [9] was “inactive” in each case.
Consider `CCN(CC)CCNC(=O)c1c(C)[nH]c(/C=C2\C(=O)Nc3ccc(F)cc32)c1C`, for which the Potency was 5.96 µM (active) in [1]; 9.44 µM (active) in assay [2]; 7.5 µM (active) in assay [3]; 26.6 µM (active) in assay [6]; 9.44 µM (active) in [16]; 26.6 µM (active) in assay [17]. Also, the Potency result in assay [4], in [5] and in [8] was “inactive” throughout.
Regarding `CCCCCCCCS(=O)C(C)Cc1ccc2c(c1)OCO2` (stereo not drawn), the Potency is 69.9 µM (active) in [2], 69.9 µM (active) in assay [3], 69.9 µM (active) in assay [6] and 62.3 µM (active) in [7]. The Potency entry in assay [11], in assay [12], in assay [14], in assay [8], in assay [9] and in [16] was “inactive” throughout.
For `OCc1c[nH]c2ccccc12`, the Potency is 30.6 µM (active) in assay [1]; 51.4 µM (active) in assay [2]; 64.8 µM (active) in [3]; 62.9 µM (active) in assay [6]; 54.5 µM (active) in assay [7]; 4.36 µM [fluorescent] (active) in [9]. Moreover, the Potency in assay [10] is 33.4 µM (active). Also, the Potency result in [12] and in assay [14] was “inactive” throughout.
With `O=C(O)c1c(Cl)cccc1Cl`, the Potency result in [2], in assay [3], in assay [4], in assay [5], in assay [6] and in [7] was “inactive” in each case. For the same compound, the Potency entry in [14], in assay [8], in [16], in assay [10] and in assay [17] was “inactive” in each case.
Regarding `CC1(C)CCC(C)(C)c2cc(C(=O)Nc3ccc(C(=O)O)cc3)ccc21`, the Potency was 19.3 µM (active) in assay [2]; 21.7 µM (active) in assay [3]; 68.6 µM (active) in assay [6]; 48.6 µM (active) in [7]; 0.0043 µM (active) in assay [15]. Moreover, the Potency result in assay [11], in [12], in [8], in [9], in assay [16] and in assay [10] was “inactive” each time.
